Among the test systems are HOP-62 NSCLC; NCI-H460 lung; HOP-92 NSCLC; NCI-H522 lung; A549/ATCC NSCLC; 786-0 renal; COLO 205 colon; DU-145 prostate; K-562 leukemia; MALME-3M melanoma; MDA-MB-231 breast; RXF 393 renal; SF-268 CNS; SF-295 CNS; SF-539 CNS; UACC-257 melanoma; M14 melanoma; HCT-15 colon; NCI-H322M lung.
Holding throughout (experiment): NCI-60 one-dose screen, 48 h (100 = growth as untreated, 0 = no growth, -100 = all killed)
Common to all, as to details: 10 µM unless noted

This is part of a sample that, as a whole, favours compounds with a hit. Of some 83,000 tested, about 20% had one in any assay.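 Each cell line was grown in a 96-well plate and treated with one concentration of compound for 48 hours. Values below 10 were considered active.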 A number with no mark means an inactive call. Calls of active or inactive are those of the source.

For the compound `Nc1cc(-c2c[nH]c3ccc(F)cc23)nc2cc(-c3c[nH]c4ccc(F)cc34)nn12`, the growth with HOP-62 NSCLC is 101%; in the experiment on NCI-H460 lung, 32.2%; with HOP-92 NSCLC it was 83.5%; in the experiment on NCI-H522 lung, 90.3%; in the experiment with A549/ATCC NSCLC it was 79.5%; in the experiment on 786-0 renal it was 66.3%. The growth in the experiment on COLO 205 colon was 118%; with DU-145 prostate, 72.7%; with K-562 leukemia it was 0.113% (active); in the experiment on MALME-3M melanoma, 94.9%; in the experiment on MDA-MB-231 breast it was 70.6%; with RXF 393 renal, 128%. The growth is 91.8% with SF-268 CNS; 85.4% in the experiment on SF-295 CNS; 87.4% in the experiment on SF-539 CNS; 116% in the experiment on UACC-257 melanoma; 79.3% in the experiment with M14 melanoma; 31% in the experiment on HCT-15 colon.
Regarding `Cn1ccnc1C(=O)/C=C/c1ccc(NC(=O)Nc2ccccc2)cc1`, the growth is 28.8% in the experiment with NCI-H322M lung; 16.1% in the experiment on HOP-62 NSCLC; -56.7% (active) in the experiment on NCI-H460 lung; 57.4% with HOP-92 NSCLC; 6.79% (active) in the experiment on A549/ATCC NSCLC; 5.89% (active) in the experiment on 786-0 renal. Moreover, the growth in the experiment on COLO 205 colon is 11.1%; with DU-145 prostate, 4.23% (active); in the experiment with K-562 leukemia, 7.81% (active); in the experiment on MALME-3M melanoma, 69.6%; with MDA-MB-231 breast, -2.86% (active); with RXF 393 renal it was -5.31% (active). In addition, the growth in the experiment on SF-268 CNS was 3.22% (active); in the experiment with SF-295 CNS, 3.79% (active); in the experiment with SF-539 CNS, -29.5% (active); in the experiment on UACC-257 melanoma, 80%; in the experiment with M14 melanoma, 24.8%; in the experiment with HCT-15 colon, 12.4%.
Turning to `Fc1ccc(-c2cc3nc(C(Cl)Cl)nc(-c4ccc(Cl)cc4)n3n2)cc1`, the growth with NCI-H322M lung is -44.9% (active); in the experiment with HOP-62 NSCLC it was -25.8% (active); with NCI-H460 lung, -66.3% (active); in the experiment with HOP-92 NSCLC, 24.7%; in the experiment on NCI-H522 lung, 30.3%; with A549/ATCC NSCLC, -58.2% (active). Also, the growth with 786-0 renal was 47.4%; in the experiment on COLO 205 colon, -56.6% (active); in the experiment with DU-145 prostate, -23% (active); with K-562 leukemia, 24.3%; in the experiment with MALME-3M melanoma, 37.4%; in the experiment on MDA-MB-231 breast it was 7.4% (active). The growth in the experiment with RXF 393 renal was -55.5% (active); in the experiment with SF-268 CNS, 26.2%; in the experiment on SF-295 CNS, 9.78% (active); with SF-539 CNS it was 21%; in the experiment with UACC-257 melanoma, 39.1%; in the experiment with M14 melanoma, 22.3%. Further, in the experiment with HCT-15 colon, the growth is 12.1%.
As for `CCOC(=O)c1csc(NC(=O)CSc2nc3sc4c(c3c(=O)n2-c2ccc(Cl)cc2)CCCC4)n1`, the growth was 101% in the experiment on NCI-H322M lung; 101% in the experiment with HOP-62 NSCLC; 100% with NCI-H460 lung; 77.8% in the experiment on HOP-92 NSCLC; 98.6% with A549/ATCC NSCLC; 103% in the experiment with 786-0 renal. The growth is 107% in the experiment on DU-145 prostate; 93.4% with K-562 leukemia; 104% in the experiment on MALME-3M melanoma; 94.6% in the experiment on MDA-MB-231 breast; 100% with RXF 393 renal; 89% in the experiment with SF-268 CNS. Further, the growth with SF-295 CNS was 91.9%; with SF-539 CNS it was 104%; in the experiment with UACC-257 melanoma, 100%; in the experiment with M14 melanoma, 93.1%; in the experiment on HCT-15 colon, 97.7%.
For `COc1ccc(NC2=CC(=O)C(C)=C(C)C2=O)cc1`, the growth with HOP-62 NSCLC is 99.7%; with NCI-H460 lung, 99.6%; with HOP-92 NSCLC, 172%; in the experiment with A549/ATCC NSCLC it was 97.3%; in the experiment with 786-0 renal, 90.5%; in the experiment on COLO 205 colon, 107%. The growth with DU-145 prostate is 105%; with K-562 leukemia, 66.6%; with MALME-3M melanoma, 89.9%; with MDA-MB-231 breast, 83.8%; in the experiment with RXF 393 renal, 102%; in the experiment on SF-268 CNS, 101%. Also, the growth in the experiment on SF-295 CNS is 105%; in the experiment with SF-539 CNS, 105%; in the experiment on UACC-257 melanoma, 45.4%; in the experiment on M14 melanoma, 95.6%; with HCT-15 colon, 89%.
On to `COc1cc2nc(-c3ccc(Cl)cc3)cc(OCCCNCC3CCCO3)c2cc1OC` (stereo not given), for which the growth is 66.7% in the experiment with NCI-H322M lung; 64.3% in the experiment with HOP-62 NSCLC; 30.2% with NCI-H460 lung; 35.4% with HOP-92 NSCLC; 53.2% in the experiment with A549/ATCC NSCLC; 43.3% in the experiment on 786-0 renal. The growth in the experiment on COLO 205 colon is 33.5%; in the experiment on DU-145 prostate, 49.2%; with K-562 leukemia, 16.7%; in the experiment on MALME-3M melanoma it was 12.3%; with MDA-MB-231 breast, 33.8%; with RXF 393 renal, 31.3%. In addition, the growth with SF-268 CNS is 77.9%; in the experiment on SF-295 CNS, 34.5%; with SF-539 CNS it was 56.4%; with UACC-257 melanoma, -33.9% (active); in the experiment with M14 melanoma, -71.5% (active); in the experiment with HCT-15 colon, 23.9%.
With `COc1ccccc1/C=C/C=N/NC1=NC2C(S1)N(C)C(=O)N2C` (stereo not given), the growth with NCI-H322M lung was 51.7%; with HOP-62 NSCLC, 35.6%; with NCI-H460 lung, 11.1%; in the experiment on HOP-92 NSCLC, 9.2% (active); in the experiment on NCI-H522 lung, -24% (active); in the experiment on A549/ATCC NSCLC, 48.3%. Further, the growth in the experiment on 786-0 renal is 44.2%; in the experiment on COLO 205 colon it was 5.69% (active); in the experiment on DU-145 prostate it was 24.5%; in the experiment on K-562 leukemia, 9.44% (active); in the experiment on MALME-3M melanoma it was 43.8%; in the experiment with MDA-MB-231 breast, 40%. For the same compound, the growth in the experiment on RXF 393 renal was -20.8% (active); with SF-268 CNS, 52%; in the experiment with SF-295 CNS, 16.2%; with SF-539 CNS, 5.56% (active); in the experiment on UACC-257 melanoma it was 78.8%; in the experiment on M14 melanoma, 19%. The growth in the experiment on HCT-15 colon is 30.4%.
`Cc1ccc2c(n1)C(=O)C(Cl)=C(Nc1cccc(C(C)C)c1)C2=O`: the growth with NCI-H322M lung is 85%; with HOP-62 NSCLC, 89.1%; in the experiment with NCI-H460 lung, 78.8%; in the experiment on HOP-92 NSCLC, 110%; in the experiment on NCI-H522 lung, 23.4%; in the experiment on A549/ATCC NSCLC it was 29.9%. The growth in the experiment with 786-0 renal is 68.4%; with COLO 205 colon, 112%; with DU-145 prostate, 22.5%; with K-562 leukemia it was 3.49% (active); in the experiment with MALME-3M melanoma it was 83.8%; in the experiment on MDA-MB-231 breast, 45.8%. For the same compound, the growth was 73.1% with RXF 393 renal; 80.9% in the experiment on SF-268 CNS; 70.1% in the experiment with SF-295 CNS; 80.7% in the experiment with SF-539 CNS; 1.85% (active) with UACC-257 melanoma; 44.7% in the experiment with M14 melanoma. Further, in the experiment with HCT-15 colon, the growth is 32.4%.
